Screening data as filed in PubChem BioAssay.
Most compounds without a hit are left out; they make up all but 8.8% or so of the library.
IL1B secr inh: qHTS for Inhibitors of Inflammasome Signaling: IL-1-beta AlphaLISA Primary Screen; activity change, % at 57.5 µM; THP-1 LPS/ATP IL-1B secretion, AlphaLISA, 16 h; hits give low values; 360,000 tested, 4.7% active; in the data active = activity change below about -50%; inconclusive = mostly about -30% to -49%
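Secreted IL-1B measured by AlphaLISA bead assay after 16 h compound exposure of THP-1 cells; compounds (final up to 57.5 uM) added 1 h before LPS (250 ng/mL) and ATP (1.25 mM) stimulation; lower signal means less secretion.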
KB-V1 MDR tox: qHTS assay for MDR1-selective chemotherapeutics: Primary screen using the drug-selected MDR subline cells KB-V1; KB-V1 MDR cells viability, CellTiter-Glo, 72 h; Potency, µM (top dose mostly 46.1 µM), actives largely listed as cytotoxic; 400,000 tested, 3.4% active; AID 1347076, 2019; also: nearly all actives have a fitted effect of over 60% in size
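Compound-treated KB-V1 multidrug-resistant cells, 72 h, 37 degrees C; viability by CellTiter-Glo. Fitted qHTS curves give the values.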
KB-3-1 cytotox: qHTS assay for MDR1-selective chemotherapeutics: Primary screen using the parental adenocarcinoma cell KB-3-1 | KB-3-1 viability, CellTiter-Glo ATP luminescence, 72 h | Potency, µM (series often up to 46.1 µM), usual class: cytotoxic | 400,000 tested, 1.4% active | AID 1347075, 2019; also: nearly all actives have a fitted effect of over 60% in size
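KB-3-1 cells, DMEM (no phenol red) + 10% FBS; compound by pin transfer, 72 h, 37 °C. Readout: CellTiter-Glo luminescence after 10 min. Data normalized, curve-fitted.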
HT1080 IDH1KD tx: qHTS for induction of synthetic lethality in tumor cells producing 2HG: qHTS for the HT-1080-IDH1KD cell line. HT-1080 IDH1 knockdown viability, ATP luminescence, 48 h. Potency, µM (series often up to 46.1 µM), actives largely listed as cytotoxic. 360,000 tested, 2% active
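Cytotoxicity counter-line: IDH1KD HT-1080, 48 h, CellTiter-Glo. Curves classed by r2, magnitude and activity.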
HT1080NT lethal: qHTS for induction of synthetic lethality in tumor cells producing 2HG: qHTS for the HT-1080-NT fibrosarcoma cell line; HT-1080-NT fibrosarcoma viability, CellTiter-Glo ATP luminescence, 48 h; Potency, µM (highest dose often 46.1 µM), actives largely listed as cytotoxic; 360,000 tested, 1.6% active; AID 686970, 2013;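 also: NT is the 2HG producing partner of a matched IDH1 knockdown line; nearly all actives have a fitted effect of over 55% in size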
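Luminescent CellTiter-Glo readout after 48 hours of compound exposure at 37 degrees C defined viability of HT-1080-NT cells. Activity was normalized to DMSO wells and cell-free media wells; concentration-response curves were fitted and assigned curve classes.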
Hits are given with their value; – = inactive; ? = inconclusive; · = no result given. Unless noted, calls follow the shape of the dose curve; as a rule, active = well fitted curve in the direction sought with a large enough effect; inconclusive = small, poorly fitted or top-dose-only effect, or another doubt; inactive = no such curve, though single readings can be large; an effect the other way counts as inactive or inconclusive.

SMILES	IL1B secr inh	KB-V1 MDR tox	KB-3-1 cytotox	HT1080 IDH1KD tx	HT1080NT lethal
C[C@H](CO)N1C[C@H](C)[C@H](CN(C)C(=O)Cc2ccncc2)Oc2ncc(Br)cc2C1=O	–	–	–	–	–
COC(=O)c1cccc(NC(=O)CCNC(=O)c2ccco2)c1	-100.8	–	–	–	–
COc1ccc(C(=O)NCCCn2cccn2)cc1OC1CCN(C(C)=O)CC1	–	·	·	–	–
Cc1nn(C)c(C)c1/C=C/C(=O)O	–	–	–	–	–
Cc1ccc(CN2CCNC(=O)C2CC(=O)N2CCN(c3ncccn3)CC2)o1 (stereo not given)	–	–	–	–	–
Cc1ccc(Nc2nc(NCc3cccs3)nc3ccsc23)c(C)c1	-51	?	?	?	?
C/C(=N\NC(=O)COc1cccc(C)c1)c1ccc2ccccc2c1O	–	–	?	?	20.6µM
CC(NC(=O)COc1ccccc1)C(=O)N1CCN(c2ccc(F)cc2)CC1 (stereo not given)	–	18µM	–	–	–
CCO[C@@H]1OC(C(=O)N2CCN(Cc3ccc4c(c3)OCO4)CC2)=C[C@H](c2ccc(C(F)(F)F)cc2)[C@H]1CCCO	-60.1	25.9µM	?	?	?
CSc1nc(NS(=O)(=O)c2cc(C)c(Cl)cc2Cl)nn1C	–	–	–	–	–
O=C(N/N=C/c1ccccc1Cl)c1ccncc1	–	–	–	–	–
CCN1CCN(CC(=O)N/N=C/c2ccc(F)cc2F)CC1	–	–	–	–	–
CCN(CC)c1ccc2nc3ccc(N)cc3[n+](-c3ccccc3)c2c1	–	?	0.73µM	5.8µM	10µM
Cc1cc2nc(-c3ccc(SCc4ccccc4C#N)nc3)[nH]c2cc1C	?	21µM	–	–	?
Cc1ccc(-c2csc(NC(=O)c3ccc(C)o3)n2)cc1	–	–	–	–	–
O=C(Nc1ccc(Cl)cc1)C1Cc2c(-c3ccccc3)ccnc2O1 (stereo not given)	-79	–	–	–	–
CCOC(=O)C1(Cc2ccc(Cl)cc2)CCN(CCCn2cccn2)CC1	-58	–	–	–	–
CC1=CC(=O)C=CC1=Nc1ccc(N(C)C)cc1	-120.6	?	?	?	?
Cc1ccc2c(c1)[nH]c1c(N3CCN(Cc4ccccc4)CC3)ncnc12	-98	?	?	?	?
CCc1ccc(CN2CCC(n3nccc3NC(=O)c3ccc4c(c3)OCO4)CC2)cc1	-55.6	?	–	–	–
COc1ccc(NC(=O)c2sc3nc(N4CCOCC4)c4c(c3c2N)CCCC4)c(OC)c1	–	–	–	–	–
C/C(=N\NC(=O)CSCc1ccc([N+](=O)[O-])cc1)c1ccccc1O	–	21µM	–	–	–
COc1cc2c(C#CCCO)c(-c3ccc(C#N)cc3)oc(=O)c2cc1OC	–	–	–	–	–
CC(=O)c1ccc(NC(=O)CN2C(=O)/C(=C/C(C)=C/c3ccccc3)SC2=S)cc1	–	–	–	–	–
COc1cc2c(NC3CCN(C)CC3)nc(N3CCCN(C)CC3)nc2cc1OCCN(C)C	·	·	·	–	–
SMILES	IL1B secr inh	KB-V1 MDR tox	KB-3-1 cytotox	HT1080 IDH1KD tx	HT1080NT lethal
CC(=O)Nc1cccc(-c2ccnc3c2CC(C(=O)NCc2ccc(F)c(F)c2)O3)c1 (stereo not given)	–	?	7.3µM	?	?
CCOC(=O)/C=c1\s/c(=C\c2ccc3cc(OC)ccc3c2)c(=O)n1CC(=O)NCC1CCCO1 (stereo not given)	–	18.4µM	20.6µM	–	–
Cn1ncc2c(=O)[nH]nnc21	–	–	–	–	–
Cc1ccc(C)c(Cn2nnc3c(=O)[nH]c(C4CCN(S(=O)(=O)c5ccc(S(=O)(=O)N(C)C)cc5)CC4)nc32)c1	?	–	–	–	–
O=[N+]([O-])c1ccc(-c2cnc(SC(c3ccccc3)c3ccccc3)[nH]2)cc1	-52	?	?	21µM	23µM
O=Cc1ccc(OCC(=O)NCC2CCCO2)cc1 (stereo not given)	–	–	–	–	–
